High-throughput results from PubChem.
Only some compounds are listed: those with a hit (about 4.8% of all), similar ones and a draw of the others.
ssDAF12 agonist: activates DAF-12 receptor from parasite S. stercoralis. 370,000 compounds, 1% hits. AID 652126. activation, % at 6.8 µM. HEK293 ssDAF-12/GRIP1 lit1-tk-luc reporter, luminescence; % of 3 µM dafachronic acid response;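 active = activation above the mean over all tested compounds plus 3 SD, cut at about 0.9% in these data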;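 note: 0% = DMSO-only wells and 100% = 3 µM delta7-dafachronic acid wells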
DAX1 inh-1: DAX1 (NR0B1) inhibition, primary screen; HEK293T StAR-luciferase reporter, SF-1/DAX-1 repression relief; inhibition, % at 6.8 µM; 370,000 compounds, 1.1% hits;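 active = inhibition above the mean over all tested compounds plus 3 SD, cut at about 3.6% in these data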;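 note: 0% = DAX-1 cells with DMSO and 100% = cells lacking DAX-1 with DMSO; higher inhibition means more luminescence from relief of DAX-1 repression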
hgDAF-12 ag: agonists of H. glycines DAF-12 nuclear receptor; HEK293 GAL4-hgDAF12 UAS-luciferase reporter, agonist luminescence; normalized to butyrate control; activation, % at 6.8 µM; 370,000 compounds, 1.8% hits; AID 687014;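 active = activation above a cutoff set at the mean of all screened compounds plus 3 SD, cut at about 10% in these data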;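 note: 0% = DMSO wells and 100% = sodium butyrate wells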
DAX1 inh-2: inhibits human nuclear receptor DAX1; P51843; HEK293 Gal4-DAX1 luciferase reporter, luminescence; inhibition, % at 6.75 µM; 340,000 compounds, 0.99% hits; AID 504766;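 active = inhibition above the mean over all tested compounds plus 3 SD, cut at about 4.2% in these data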;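 note: 0% = DAX1-transfected cells with DMSO and 100% = empty-vector control cells with DMSO; inhibition shows as a rise in luminescence from relieved DAX1 repression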
Target sequence (P51843 207-470 limits assumed): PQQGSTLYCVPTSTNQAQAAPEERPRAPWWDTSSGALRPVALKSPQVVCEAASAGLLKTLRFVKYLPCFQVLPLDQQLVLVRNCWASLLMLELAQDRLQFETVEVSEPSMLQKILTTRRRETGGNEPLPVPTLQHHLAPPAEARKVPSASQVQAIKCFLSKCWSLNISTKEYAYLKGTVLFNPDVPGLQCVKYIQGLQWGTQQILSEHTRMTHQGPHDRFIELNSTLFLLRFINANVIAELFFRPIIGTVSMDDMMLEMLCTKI
SMARCA2 activ: activators of SMARCA2 function | 370,000 compounds, 1% hits | activation, % at 9.1 µM | MG213 cells, MMTV-luciferase reporter, dexamethasone, overnight | AID 652017; in the data active = activation above about 7.8%;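 note: 0% = vehicle wells and 100% = reference activator wells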
hcDAF-12 act: H. contortus DAF-12 activation, primary screen; HEK293 hcDAF-12 lit1-tk-luc reporter, luminescence; 0% DMSO, 100% Δ7-dafachronic acid; activation, % at 6.8 µM; 370,000 compounds, 1.4% hits; AID 652067;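 active = activation above the mean of all tested compounds plus 3 SD, cut at about 5.5% in these data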;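 note: 100% = response to 3 µM Δ7-dafachronic acid high control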
SMARCA2 conf: SMARCA2 activation, confirmation screen; MG213 cells, MMTV-luciferase with dexamethasone, luminescence, overnight; MG213 cells expressing E1A, Rb sequestered; DMSO wells 0%, reference activator 100%; AID 652260; shares compounds with SMARCA2 activ; 3,500 compounds, 30% hits; activation, % at 9.1 µM;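 active = activation above its plate's cutoff, the mean activation of tested wells plus 3 SD, cut at about 7.9% in these data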
GAL4-VP16 Luc: GAL4-VP16 reporter activation counter-screen; activation, % at 9.1 µM; HEK293 GAL4-VP16 pG5luc reporter, luciferase luminescence; scaled: DMSO wells 0%, SAHA wells 100%; 3,500 compounds, 41% hits; AID 686939; shares compounds with SMARCA2 activ;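 active = activation above the solvent-only control well mean plus 3 SD, averaged across control plates, cut at about 5.2% in these data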
* hit, by the source's call; / = no result given.

SMILES | ssDAF12 agonist | DAX1 inh-1 | hgDAF-12 ag | DAX1 inh-2 | SMARCA2 activ | hcDAF-12 act | SMARCA2 conf | GAL4-VP16 Luc
COc1cc2c(cc1OC)C(=Cc1ccc(N(C)C)cc1)C=C2 | -0.8 | -0.8 | 2.3 | 0.6 | 2.2 | -1.0 | / | /
CCC[C@H]1[C@@H](NCC2CCCCC2)CC[C@@]23CCCN2C(=O)CCC[C@@H]13 | -1.6 | / | 3.1 | / | / | -0.5 | / | /
O=C1CC(N2CCCC2)=NC(=O)N1c1ccc(Br)cc1 | -1.3 | 0.5 | 2.3 | / | 1.9 | -0.1 | / | /
Cc1nc(Nc2ccncc2)c2oc3ccccc3c2n1 | -1.2 | -0.5 | 3.8 | -0.2 | 10.2* | 0.0 | 19.5* | 1.5
O=C(Nc1nnc(-c2ccccc2)s1)c1ccccc1O | -0.7 | 1.0 | 3.7 | 2.8 | 4.4 | 0.9 | / | /
Cc1ccc(NC(=O)c2ccc([N+](=O)[O-])o2)c(C)c1 | -1.7 | -3.1 | -4.0 | -1.1 | 6.9 | -1.2 | / | /
Oc1ccc(/C=N/Nc2ccc(C(F)(F)F)cn2)c(O)c1 | -0.9 | -1.5 | -4.4 | -0.1 | -1.6 | -1.4 | / | /
Cc1nn(CCOc2ccccc2)c(=O)n1-c1c(F)cccc1F | -0.8 | 2.2 | 10.6* | 3.5 | 9.8* | 2.5 | 3.3 | 8.0*
COc1cccc2sc3ccc(NCCC4CCCN4C)cc3c(=O)c12 (configuration not stated) | -1.1 | 0.2 | 1.5 | 0.4 | -0.4 | -0.5 | / | /
COC(=O)Cc1csc(Nc2ccccc2)n1 | -1.6 | 0.1 | 3.8 | 0.4 | 8.4* | 1.8 | 6.2 | 4.5
Cc1onc(-c2c(Cl)cccc2Cl)c1NC(=O)NN(C)C | -1.5 | 0.5 | 2.7 | 3.5 | -5.4 | -0.3 | / | /
Cc1ccc(Cn2cc(CN(C(C)(C)C)S(=O)(=O)c3ccc(F)cc3Br)nn2)cc1 | -1.4 | -1.3 | -2.9 | / | -3.0 | -3.9 | / | /
COC(=O)c1c(-c2ccccc2)[nH]c(-c2nccc3ccccc23)c1C(=O)OC | -0.4 | 0.1 | 0.0 | 1.2 | 8.4* | 1.4 | -0.4 | 2.6
Cc1cccn2c(=O)c3cc(C(=O)NCCN4CCOCC4)c(=N)n(CCCN4CCOCC4)c3nc12 | -0.7 | 0.1 | 1.3 | 2.9 | -2.3 | -1.3 | / | /
CN1Cc2nnn(CC3CCCCC3)c2-c2ccccc2S1(=O)=O | -1.4 | -0.2 | -2.8 | / | 8.2* | -2.9 | 1.9 | 0.1
COc1ccc2nc(SC)c(C#N)cc2c1 | -1.8 | 0.1 | 2.1 | 0.6 | -3.7 | -0.6 | / | /
Cc1nc(-c2ccccc2)nc2[nH]c(=O)n(-c3ccccc3)c(=O)c12 | -1.4 | 0.1 | 1.1 | -0.4 | 10.7* | -0.5 | 3.5 | 6.3*
COc1ccc(N2CC(C(=O)Nc3cccc(C)n3)CC2=O)cc1 (configuration not stated) | -0.3 | -0.5 | -0.2 | -0.2 | 8.0* | -2.3 | 0.8 | 1.6
OC1CCCN(Cc2ccc3ccc4cccc5ccc2c3c45)C1 (configuration not stated) | 0.1 | 1.6 | 4.4 | 2.2 | 11.1* | -0.3 | 25.1* | 1.1
COc1cccc(NC(=O)COc2ccc(Br)c(C)c2)c1 | -0.2 | 0.8 | 3.5 | 2.5 | 9.9* | -0.8 | 7.0 | 4.2
Cc1nnc(SCC(=O)Nc2cc(-c3cc(C)c(C)cc3C)nn2-c2ccccc2)s1 | -0.7 | -0.5 | 0.8 | -1.6 | -1.6 | -1.4 | / | /
CCOC(=O)Cn1cnc(-c2ccc([N+](=O)[O-])cc2)c1 | 0.0 | 2.1 | 6.0 | 2.2 | 8.8* | 2.0 | 7.6 | 5.8*
Brc1cccc(-c2nc3c4ccccc4ccn3c2CC2CCCCC2)c1 | 0.0 | 2.6 | 1.8 | / | -0.1 | 5.1 | / | /
